Compound activity (PubChem BioAssay)
Most compounds without a hit are left out; they make up all but 7.6% or so of the library.
KCNH2 3.1 inh – blocks the human KCNH2 3.1 channel isoform | U2OS KCNH2 3.1, thallium flux FluxOr; hits give low values | activity change, % (tested at about 1.8 µM) | 340,000 tested, 0.95% active;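 active means maximum activity change below -70%; inconclusive means maximum activity change from -70% to -50%; inactive means maximum activity change above -50%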;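 further: thallium influx rate constant from kinetic fluorescence after stimulation buffer; on the % scale 0 is the no-effect control and ±100 the full control effect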
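Virally transduced U2OS (3.1 isoform, 4 h infection in dark at RT) → overnight 37 C → FluxOr + Red40 in HBSS/HEPES, 45 min → stimulation buffer, 2 min kinetic read → rate constant vs DMSO controls.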
KB-V1 MDR tox – kills drug-selected multidrug resistant KB-V1 cells. KB-V1 MDR cells viability, CellTiter-Glo, 72 h. Potency, µM (series often up to 46.1 µM), actives largely listed as cytotoxic. 400,000 tested, 3.4% active. AID 1347076; further: potency means the concentration at half of the fitted maximal effect; on the % scale 0 is the no-effect control and ±100 the full control effect; nearly all actives have a fitted effect of over 60% in size
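KB-V1 cells (P-gp-expressing MDR subline of KB-3-1) in phenol-red-free DMEM with 10% FBS were exposed to library compounds over a concentration series for 72 h at 37 degrees C. Viability read by CellTiter-Glo luminescence; concentration-effect curves fitted after normalization.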
MCF10A rerep – DNA re-replication induction in MCF 10a cells | 350,000 tested, 2.9% active | AID 624296 | MCF 10A DNA re-replication, Hoechst nuclear intensity, 48 h | Potency, µM (titrated, usually from 46.1 µM), inactives show at the top dose activity, positive = re-replication, most hits filed as activators; further: potency means the concentration at half of the fitted maximal effect; % of control where 0% means no effect; nearly all actives have a fitted effect of over 50% in size
KCNH2 WT inh – KCNH2 (human, wildtype) channel inhibition. 340,000 tested, 0.37% active. activity change, % at 1.84 µM. AID 720551. U2OS, BacMam KCNH2, thallium flux FluxOr; hits give low values;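 active means maximum activity change below -70%; inconclusive means maximum activity change between -70% and -50%; inactive means maximum activity change above -50%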; further: on the % scale 0 is the no-effect control and ±100 the full control effect
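U2OS cells were transduced with wild-type KCNH2 virus (2.03 x 10^8 / mL) for 4 h at room temperature, then cultured overnight at 37 C. Thallium flux was read with FluxOr dye. Rate constants were normalized to DMSO controls.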
KB-3-1 cytotox – KB-3-1 parental cell cytotoxicity. Potency, µM (top dose mostly 46.1 µM), hits mostly cytotoxic. 400,000 tested, 1.4% active. KB-3-1 viability, CellTiter-Glo ATP luminescence, 72 h. AID 1347075; further: potency means the concentration at half of the fitted maximal effect; on the % scale 0 is the no-effect control and ±100 the full control effect; nearly all actives have a fitted effect of over 60% in size
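Cytotoxicity in the drug-sensitive parental line KB-3-1 was scored as loss of CellTiter-Glo luminescence following 72 h incubation with compound. Values come from curve fitting of normalized concentration-response data.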
SW480 rerep – inducers of DNA re-replication in SW480 colon cancer cells. SW480 DNA re-replication, Hoechst DNA content imaging, 48 h. Potency, µM (titrated, usually from 46.1 µM), for inactives: top-dose re-replication activation, hits mostly activators. 340,000 tested, 1.8% active; further: potency means the concentration at half of the fitted maximal effect; % of control where 0% means no effect; nearly all actives have a fitted effect of over 55% in size
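Readout is total intensity of Hoechst-stained nuclei, excited at 405 nm and collected at 500-530 nm. Compound treatment lasted 48 hr at 37 C in 5% CO2 before staining.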
An asterisk follows results filed as active. Unless noted, the call rests on the fitted dose curve; in most records, active means well fitted curve in the direction sought with a large enough effect; inconclusive means small, poorly fitted or top-dose-only effect, or another doubt; inactive means no such curve, though single readings can be large; an effect the other way counts as inactive or inconclusive.

CCN(c1ccccc1)S(=O)(=O)c1ccc2c(c1)C(C)(C)C(=O)N2C was read as KCNH2 3.1 inh 2.5, KB-V1 MDR tox inactive, MCF10A rerep 0.3%, KCNH2 WT inh -4.4, KB-3-1 cytotox inactive and SW480 rerep -1.6%.
For CN(CC1COc2ccccc2O1)C(=S)Nc1ccccc1F (centres undefined) the results were KCNH2 3.1 inh 0.1, KB-V1 MDR tox inactive, MCF10A rerep 18.4%, KCNH2 WT inh -1.5, KB-3-1 cytotox inactive and SW480 rerep 0.1%.
`CCC(C(=O)OCc1cc(=O)n2nc(C)sc2n1)c1ccccc1` (centres undefined) gave KB-V1 MDR tox inactive and KB-3-1 cytotox inactive.
Screening COc1ccc2c(Sc3ccc(Cl)cc3)c(C(=O)NCCCN3CCCCC3)[nH]c2c1 returned KB-V1 MDR tox inactive and KB-3-1 cytotox inactive.
COc1cccc(CNC(=O)Cc2ccc(-c3ccccc3)cc2)c1 was read as KCNH2 3.1 inh -6.7, KB-V1 MDR tox inconclusive, MCF10A rerep 10.3µM*, KCNH2 WT inh 0.0, KB-3-1 cytotox inconclusive and SW480 rerep inconclusive.
For CC(C)(C)OC(=O)C1C(=O)CC(C)(O)C(C(=O)OC(C)(C)C)C1c1cccnc1 (centres undefined) the results were KCNH2 3.1 inh -6.7, KB-V1 MDR tox inactive, MCF10A rerep -3.4%, KCNH2 WT inh -6.8, KB-3-1 cytotox inactive and SW480 rerep -0.3%.
`CCN1CCN(Cc2cccc(Oc3ccc(Cl)cc3)c2)CC1` gave KCNH2 3.1 inh -40.0, KB-V1 MDR tox inconclusive, MCF10A rerep 16.4µM*, KCNH2 WT inh -10.3, KB-3-1 cytotox inactive and SW480 rerep 16.4µM*.
Cc1cc(C)n(-c2nc3ccccc3nc2N2CCCC2)n1 was read as KCNH2 3.1 inh -4.4, KB-V1 MDR tox 13µM*, MCF10A rerep 0.1%, KCNH2 WT inh 10.9, KB-3-1 cytotox inactive and SW480 rerep -10.3%.
O=C(Nc1ccc(F)cc1)Nc1nnc(Cc2ccccc2F)s1 was read as KCNH2 3.1 inh -14.9, KB-V1 MDR tox 18.4µM*, MCF10A rerep 2.0%, KCNH2 WT inh -3.7, KB-3-1 cytotox inactive and SW480 rerep 0.6%.
CCc1ccc(CC2S/C(=C(\C#N)C(C)=O)NC2=O)cc1 (centres undefined) was read as KCNH2 3.1 inh -3.7, KB-V1 MDR tox 7.31µM*, MCF10A rerep inconclusive, KCNH2 WT inh -2.3, KB-3-1 cytotox inconclusive and SW480 rerep 20.2%.
Screening O=C(Nc1cccc(Cl)c1)c1nc[nH]c1C(=O)Nc1ccccc1F returned KCNH2 3.1 inh 18.7, KB-V1 MDR tox inactive, KCNH2 WT inh -70.7* and KB-3-1 cytotox inconclusive.
CC1(C)CC(NC(=O)C2CCN(S(=O)(=O)c3cccc(C(F)(F)F)c3)CC2)CC(C)(C)N1 was read as KCNH2 3.1 inh -5.6, KB-V1 MDR tox inactive, MCF10A rerep -3.8%, KCNH2 WT inh -1.9, KB-3-1 cytotox inactive and SW480 rerep -4.0%.
`CCOC(=O)COc1ccc(S(=O)(=O)N2CCN(c3ccc(OC)cc3)CC2)cc1` gave KCNH2 3.1 inh -9.8, KB-V1 MDR tox inactive, MCF10A rerep 2.3%, KCNH2 WT inh -1.4, KB-3-1 cytotox inactive and SW480 rerep -4.2%.
Screening Cc1ccc(OCCNc2cc(N3CCN(CCO)CC3)ccc2[N+](=O)[O-])cc1C returned KCNH2 3.1 inh -4.3, KB-V1 MDR tox inconclusive, MCF10A rerep inconclusive, KCNH2 WT inh 0.2, KB-3-1 cytotox inconclusive and SW480 rerep inconclusive.
`O=C(O)c1ccc(NCCC2=CCCCC2)c([N+](=O)[O-])c1` gave KCNH2 3.1 inh -0.1, KB-V1 MDR tox inactive, MCF10A rerep 2.7%, KCNH2 WT inh -13.1, KB-3-1 cytotox inactive and SW480 rerep 0.3%.
`O=C(Nc1ccc(Oc2cccnc2)cc1)c1ccccc1F` gave KCNH2 3.1 inh 0.4, KB-V1 MDR tox 16.4µM*, MCF10A rerep 1.9%, KCNH2 WT inh -2.0, KB-3-1 cytotox inconclusive and SW480 rerep -0.8%.
